Laboratory results as given in PubChem BioAssay (NCI).
This is part of a sample that, as a whole, favours compounds with a hit. Of some 79,000 tested, about 15% had one in any assay. A number with no mark means an inactive call. Calls of active or inactive are those of the source. Rule as the data show it: active = growth inhibition above about 70%; inactive = the rest.

Experiment: NCI Yeast Anticancer Drug Screen. Data for the bub3 strain (AID 167)
Details: S. cerevisiae bub3 mutant strain, at 50.0 µM, hits give high values
How it was run: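 Steps: expose the mutant yeast strain to compound; grow alongside vehicle-treated cultures; measure growth; express inhibition against the vehicle cultures.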

Structure (SMILES) | growth inhibition
Clc1cc2n[nH]nc2c(Cl)c1Cl | 85.8% (active)
NSc1ccc(N)s1 | 87.7% (active)
O=C1C2=C(CCCC2)C(=O)C(Cl)C1Cl (centres undefined) | 99.5% (active)
O=C(COc1ccc2ccccc2c1)NC1c2ccccc2Oc2ccccc21 | 15.6%
COc1ccc(-c2cc(-c3ccco3)c(C#N)c(=S)n2C2OC(CO)C(O)C(O)C2O)cc1 (centres undefined) | -3%
Clc1cccc(Cl)c1C(Nc1nncs1)Nc1nncs1 | 53%
COC([C@@H](OC(=O)c1ccccc1)[C@H](OC(=O)c1ccccc1)C(O)COC(=O)c1ccccc1)n1cc(C)c(=O)[nH]c1=O (some centres undefined) | 71.8% (active)
C1=C(c2c(-c3ccccc3)[nH]c3ccccc23)Cc2ccccc21 | 71.4% (active)
CC12C(=O)OC(=O)C1C1c3ccccc3C2c2ccccc21 (centres undefined) | 89.5% (active)
O=C(N/C(=C\c1ccc(/C=C(\NC(=O)c2ccccc2)c2nc3ccccc3s2)cc1)c1nc2ccccc2s1)c1ccccc1 | 85.5% (active)
COS(=O)c1cc(Cl)cc(Cl)c1OC(=O)CSSCC(=O)Oc1c(Cl)cc(Cl)cc1S(=O)OC (centres undefined) | 98.9% (active)
COc1cc2c3c(c4ccc(OC)c(OC)c4c2cc1OC)CN1CCC[C@@H]1C3 | 92.3% (active)
N#CSC#CCCC#CSC#N | 92.4% (active)
Nc1nc(-c2ccc(Cl)cc2)c(N=Nc2ccc(Br)cc2)s1 | 96.5% (active)
CC(=O)C(C(C)=O)C1C=CC=CC=C1 | 92.5% (active)
CCCCN(C(=O)c1ccccc1)C1CCC(=O)c2[nH]c3ccccc3c21 (centres undefined) | 80.6% (active)
S=C(Nc1ccc(Cl)c(Cl)c1)N1c2ccccc2-n2cccc2C1c1cccnc1 (centres undefined) | 84% (active)
O=C1CCC(Cc2ccc(C(F)(F)F)cc2)C(=O)N1 (centres undefined) | -52.6%
Oc1cc(O)c2c(c1)OC(c1ccc(O)c(O)c1)C(OC1(c3cc(O)c(O)c(O)c3)Oc3cc(O)cc(O)c3C(O)C1O)C2 (centres undefined) | -33.5%
Cc1cccc(N=Nc2ccc(O)cc2)c1 | 98.5% (active)

Structure (SMILES) | growth inhibition
Cc1c2c(c(C)c3c4c(oc13)CCCC4)C=NCC2 | 50.2%
CCOC(=O)C(=CCC1NCCc2c1[nH]c1ccccc21)C(=O)OCC (centres undefined) | 92.4% (active)
CCOC(=O)C1=C(c2ccccc2)SC(c2ccccc2)N(C(C)C)C1=O (centres undefined) | 87.7% (active)
CN(C)CCCNc1cc(/C=C/c2ccc([N+](=O)[O-])cc2)nc2ccccc12 | 60.9%
CC(CN(C)C)C(=O)c1cn(C)c2ccccc12 (centres undefined) | -9.05%
Nc1ccccc1/C=C/c1c[nH]c2ccccc12 | 97.7% (active)
Cc1c(CNc2ccc(Cl)c(Cl)c2Cl)cnc2nc(N)nc(N)c12 | 51.5%
O=C(c1cccs1)N(C(=S)N1CCN(c2ccccn2)CC1)c1ccccc1 | 16.1%
COc1ccccc1/C=C1\NC(=S)N(/C=C2\C(=O)Oc3ccccc3C2=O)C1=O | 79.1% (active)
Cc1cc(O)c(C)c(C)c1N=Nc1ccccc1 | 63.8%
O=S1CCS(=O)C1c1ccccc1 (centres undefined) | 67.8%
Cc1ccc2nc(-c3ccc(N)cc3)sc2c1 | 72.5% (active)
CC1OC(OC2C(Oc3c(-c4ccc(O)c(O)c4O)oc4cc(O)ccc4c3=O)OC(CO)C(O)C2O)C(O)C(O)C1O (centres undefined) | 3.25%
O=C(OCc1ccccc1CN1CCOCC1)c1cccc(Br)c1 | 52.2%
C=CCOCC(C)OC(=O)C(C)C (centres undefined) | 11.8%
CC(C)(C)OC(=O)N[C@H]1CC2(C=C(Cl)C(=O)C(Cl)=C2)OC1=O | 70.4% (active)
CC(Nc1ccc(Cl)c(Cl)c1)c1ccncc1 (centres undefined) | 86% (active)
COc1ccccc1/C=C(\NC(=O)c1ccccc1)c1nc2ccccc2[nH]1 | 98% (active)
CCCCCCC(O)(CCCCCC)CCCCCC | 5.3%
